Assay outcomes: PubChem, several laboratories
ERb SRC1 inh: blocks coactivator binding to human estrogen receptor beta. TR-FRET ER-beta LBD / SRC1-Cy5 peptide binding; receptor agonist-loaded with 1 µM estradiol. actives 1.3% (n = 86,000). inhibition, % at 25.6 µM. Q92731;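 active = compounds whose percent inhibition of the receptor-coactivator binding signal exceeds about 50% in the single-dose screen, limit read from the data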;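 also: 0% = receptor plus peptide wells without compound and 100% = peptide-only wells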
ERa SRC1 inh: blocks coactivator binding to human estrogen receptor alpha | P03372 | TR-FRET ER-alpha LBD / SRC-1 peptide, estradiol-bound | inhibition, % at 25.6 µM | actives 1.7% (n = 86,000) | AID 629; in the data active = inhibition above about 50%;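 also: 0% = receptor plus peptide control and 100% = peptide only without receptor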
Target sequence (P03372 whole entry, looked up, the tested form may be a part): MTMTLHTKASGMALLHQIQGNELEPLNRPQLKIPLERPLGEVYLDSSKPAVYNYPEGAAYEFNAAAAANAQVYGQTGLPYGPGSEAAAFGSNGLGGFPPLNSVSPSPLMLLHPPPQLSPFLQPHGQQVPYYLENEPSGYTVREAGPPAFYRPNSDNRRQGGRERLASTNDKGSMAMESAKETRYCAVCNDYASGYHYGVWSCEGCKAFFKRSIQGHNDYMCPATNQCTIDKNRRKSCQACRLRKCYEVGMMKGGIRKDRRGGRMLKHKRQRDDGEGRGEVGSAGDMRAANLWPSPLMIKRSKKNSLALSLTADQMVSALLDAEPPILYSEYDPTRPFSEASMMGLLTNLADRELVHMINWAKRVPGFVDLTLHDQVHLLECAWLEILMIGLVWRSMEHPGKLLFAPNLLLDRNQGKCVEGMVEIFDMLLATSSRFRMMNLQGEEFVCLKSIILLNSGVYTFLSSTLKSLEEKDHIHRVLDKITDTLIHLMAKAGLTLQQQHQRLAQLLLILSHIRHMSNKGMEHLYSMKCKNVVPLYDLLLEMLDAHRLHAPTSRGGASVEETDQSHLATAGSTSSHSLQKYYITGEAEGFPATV
MRP resist rev: reverses drug resistance mediated by MRP; actives 0.04% (n = 85,000); H69AR cells + 2 uM doxorubicin, CellTiter-Glo, 72 h; differential viability (reversal), % at 10 µM;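 active = viability drop by adding the cancer drug above about 55%, with treated viability meeting a 40% cutoff, limit read from the data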;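 also: viability without doxorubicin minus viability with 2 µM doxorubicin for each compound; larger differential means the compound sensitizes cells more to doxorubicin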
ERa coact pot: ER-alpha (human) coactivator binding potentiation; P03372; TR-FRET ERalpha-LBD/SRC-Cy5 coactivator binding, 2 h; 100 = basal binding, no effect; coactivator binding (% of control), % at 25.6 µM; actives 1.3% (n = 86,000); AID 639; in the data active = activity above about 200%;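 also: binding measured in presence of low estradiol as agonist stimulus; 0% = peptide alone without receptor and 100% = receptor with peptide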
MRP1 act: activators of MRP-1. viability increase, % at 10 µM. AID 799. H69AR cells + doxorubicin, viability rescue, CellTiter-Glo. actives 0.61% (n = 140,000);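 active = viability gain under doxorubicin at or above a set limit, the compound median plus 3 SD, cut at about 4.7% in these data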;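 also: MRP-1 overexpressing cells given doxorubicin 25 µM after compound pretreatment; 18-22 h compound pretreatment then 72 h with doxorubicin before readout; 0% = doxorubicin-only wells and 100% = vehicle-treated cells without doxorubicin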
Smad3 FoxH1 inh: blocks human Smad3 binding to FoxH1 peptide; AID 630; actives 0.29% (n = 88,000); inhibition, % at 25 µM; TR-FRET Smad3/Dy647-FoxH1 peptide binding, europium anti-His;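 active = compounds that reduce the energy-transfer binding signal between the protein and its labelled peptide by more than half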;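 also: 0% = Smad3 plus labelled peptide maximal FRET and 100% = peptide-only background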
An asterisk follows results filed as active; / = not tested or not shown; [ ] = dose if it differs, or a comment. Shown are actives, neighbours in structure and some others; about 2.9% of the full set was active somewhere.

SMILES | ERb SRC1 inh | ERa SRC1 inh | MRP resist rev | ERa coact pot | MRP1 act | Smad3 FoxH1 inh
Cc1cc(C)n(-c2nc(SCCN(C)C)c3c4c(sc3n2)CCCC4)n1 | -14.9 | 0.7 | -5.0 | 86.7 | -5.9 | 15.9
O=c1c2c3c(sc2nc2sc(CN4CCCCC4)cn12)CCCC3 | 29.2 | 51.4*[fluorescence artefact?] | -35.7 | 268.0*[fluorescence artefact?] | 1.9 | 20.5
O=C(c1ccc2nc(-c3ccco3)c(-c3ccco3)nc2c1)N1CCN(c2ncccn2)CC1 | 86.1*[fluorescence artefact?] | 76.1*[fluorescence artefact?] | -18.6 | 25.9 | -2.7 | 17.1
O=C1c2ccccc2-c2c1cccc2C(=O)N1CCCCCC1 | / | / | / | / | -2.8 | /
COc1ccc(-c2nn(C)c(=O)c3ccccc23)cc1NC(=O)Cn1nc(C)c2ccccc2c1=O | 50.4*[fluorescence artefact?] | 63.2* | 1.1 | 287.4*[fluorescence artefact?] | -2.1 | -8.0
Cn1cnc([N+](=O)[O-])c1[Se]c1nc(N)nc2c1ncn2[C@H]1O[C@@H](CO)[C@H](O)[C@H]1O | / | / | / | / | / | 75.2*
COC(=O)c1cc(Cl)c(NC(=O)c2cc3ccccc3o2)cc1OC | / | / | / | / | -5.4 | /
Cc1ccc(-n2c(C)nnc2SCC(=O)Nc2ccccc2)cc1 | 6.0 | 24.6 | 7.9 | 107.2 | 5.9* | -18.9
CCCCOC(=O)Nc1ccc(S(=O)(=O)Nc2ccc([N+](=O)[O-])cc2)cc1 | / | / | / | / | 4.7* | /
S=C(Nc1ccc(N2CCOCC2)cc1)Nc1ccc2nc(-c3ccco3)c(-c3ccco3)nc2c1 | 89.3*[fluorescence artefact?] | 68.2*[fluorescence artefact?] | 5.1 | 13.8 | -2.5 | -16.7
N#CCSc1nc2ccc(N3CCCCC3)cc2c(=O)n1Cc1ccccc1 | 1.3 | 5.4 | -1.1 | 88.4 | 4.8* | 7.3
CCCCNC(=O)CC1SC(=NCC)N(CC)C1=O (centres undefined) | -36.6 | 4.7 | -2.0 | 115.9 | -0.1 | 10.9
O=C1Cc2ccccc2Sc2ccccc21 | / | / | / | / | -0.1 | /
Fc1ccc(-n2nnnc2-c2cnc(-c3cccs3)nc2C(F)(F)F)cc1 | / | / | / | / | 5.1* | /
CCN(CC)c1ccc2cc(-c3nnc(-c4ccc(Br)cc4)o3)c(=O)oc2c1 | 32.7 | 33.1 | 6.1 | 209.6* | / | -7.8
CN[C@@H]1NC(=O)c2ccccc2N1Cc1ccc(F)cc1 | / | / | / | / | / | -0.3
CCOC(=O)c1cnc(-n2nc(C)cc2C)nc1NCc1ccc2c(c1)OCO2 | 30.2 | 33.8 | 26.4 | 219.5*[fluorescence artefact?] | 2.1 | 3.3
O=C(O)[C@H]1CCCN1Cc1ccc2c(c1)OCO2 | / | / | / | / | / | -5.1
Cc1cc(S(=O)(=O)NC(C)C)ccc1OCC(=O)N1CCOCC1 | 1.9 | 3.0 | -0.7 | 84.7 | -0.8 | -6.7
Cc1nc(C#N)c(N/N=C/c2c(F)cccc2Cl)o1 | / | / | / | / | -3.3 | /
Cn1ncc([N+](=O)[O-])c1C(=O)N/N=C/c1ccc(F)cc1 | / | / | / | / | -0.8 | /
O=C(C[C@@H](C(=O)O)N1CCOCC1)c1ccccc1 | / | / | / | / | / | 31.5
Nc1nc(N)c(-c2cccc(C(F)(F)F)c2)c(Cc2cccc(C(F)(F)F)c2)n1 | / | / | / | / | / | 23.1
CCC(C)(C)n1nnnc1C(c1cc2cc(C)ccc2[nH]c1=O)N1CCCc2ccccc21 (centres undefined) | -2.8 | 3.6 | 6.5 | 43.9 | -1.7 | -6.9
O=C(CSc1nnc(-c2cccs2)n1-c1ccccc1)N1CCCc2ccccc21 | -42.6 | 16.2 | -23.5 | 889.5*[fluorescence artefact?] | -0.8 | -4.6
SMILES | ERb SRC1 inh | ERa SRC1 inh | MRP resist rev | ERa coact pot | MRP1 act | Smad3 FoxH1 inh
N#C/C(=N\Nc1ccccc1F)C(=N)N1CCCCC1 | 60.0*[fluorescence artefact?] | -5.0 | 11.3 | 127.8 | 8.2* | -1.3
Nc1ccc(-c2nc3ccc([N+](=O)[O-])cc3[nH]2)cc1 | / | / | / | / | 0.5 | /
CC(=O)N1CCN=C1SCc1ccccc1 | 4.4 | 4.4 | 4.2 | 262.9*[fluorescence artefact?] | 2.8 | -4.4
CC(C)(SCc1ccccc1)[C@H](N)C(=O)O | / | / | / | / | / | -7.1
CCCCOC(=O)Nc1ccc(C(C)C)cc1 | -13.3 | -9.1 | -0.7 | 119.3 | 6.0* | 2.3
O=[N+]([O-])c1ccccc1N=Nc1c(O)[nH]c2ccc(S(=O)(=O)O)cc12 | / | / | / | / | / | 62.6*
Cc1cc(C)cc(NC(=O)Cn2cc3c(n2)CCCCC3)c1 | / | / | / | / | 0.3 | /
CC1(C)CC(=O)c2sc(N3CCCCC3)nc2C1 | -6.2 | -4.6 | 5.1 | 116.8 | -1.3 | 5.9
N#Cc1c(SCC(=O)Nc2nccs2)nc2c(c1-c1ccco1)CCCC2 | 37.1 | 64.3* | -17.6 | 82.7 | -4.5 | 11.7
O=C(NCc1ccccn1)c1cc(-c2ccc(-c3ccccc3)cc2)nc2ccccc12 | / | / | / | / | 5.5* | /
COc1cccc(-c2nc(CS(=O)(=O)CC(=O)Nc3cc(C)ccc3C)c(C)o2)c1 | 12.4 | 16.3 | -28.4 | 213.8*[fluorescence artefact?] | -1.5 | -6.4
COC(=O)c1cn(NC(=O)c2cc(OC)c(OC)c(OC)c2)c(=O)c2ccccc12 | 17.0 | 57.9*[fluorescence artefact?] | 7.8 | 91.6 | -1.2 | 3.6
O=C(c1ccco1)N1CCN(c2ncnc3c2[nH]c2ccc(Cl)cc23)CC1 | / | / | / | / | -3.8 | /
CN1CCN(c2ccc3nc(-c4ccc5nc(-c6ccc(O)cc6)[nH]c5c4)[nH]c3c2)CC1 | / | / | / | / | / | 11.3
O=C(O)CC(Cn1[nH]nnc1=S)c1ccccc1 (centres undefined) | 52.2* | -9.0 | 4.1 | 107.9 | -0.2 | 3.1
CCc1noc(C)c1C(=O)Nc1nc(-c2cc(C)ccc2C)c(C)s1 | / | / | / | / | 5.5* | /
O[C@@H](C1=C/C(=C\c2ccncc2)c2ccccc21)c1ccncc1 | / | / | / | / | / | 76.3*
COc1ccc(/C=C/C(=O)NCc2cnn(C)c2C)cc1COc1ccc(Br)cc1 | / | / | / | / | 5.3* | /
O=C(CSc1ncccc1-c1nc2ccccc2[nH]1)NCc1ccco1 | 32.1 | 38.8 | -10.2 | 63.4 | -4.1 | 11.7
O=C(Nc1ccc(N2CCOCC2)cc1)c1ccncc1 | 20.1 | -2.2 | 18.7 | 84.5 | -0.8 | -7.6
Clc1ccc(-c2nn3c(-c4ccncc4)nnc3s2)c(Cl)c1 | 28.6 | 10.6 | -12.1 | 330.3* | / | -7.9
O=C(C[n+]1ccc2ccccc2c1)Nc1cc(C(F)(F)F)ccc1Cl | / | / | / | / | -5.7 | /
Cn1c(=O)c2[nH]c(COCc3nc4c([nH]3)c(=O)n(C)c(=O)n4C)nc2n(C)c1=O | / | / | / | / | / | 0.9
COc1ccc(-c2nn(-c3ccccc3)cc2/C=N/N2C(=O)CSC2=S)cc1 | -1.2 | -20.8 | -15.2 | 313.2*[fluorescence artefact?] | 3.3 | -5.3
CCc1cccc(CC)c1-n1c(SCC(=O)N2CCc3ccccc3C2)nnc1-c1cccnc1 | / | / | / | / | -4.0 | /
